100 compounds from PubChem BioAssay AID696 (Sanford-Burnham Center for Chemical Genomics, 2007) can be followed below.

About 1,200 (1.2%) of roughly 96,000 compounds were called active. Rule as the data show it: active = activation fold above about 2; inactive = the rest. Only a selection was taken, and actives are over-represented in it overall.

The target of the assay is Alkaline phosphatase, placental type (Homo sapiens) (UniProt P05187). As to the kind of experiment: PLAP enzyme activators, biochemical, luminescence, HTS (AID 696). Particulars: purified PLAP enzyme, luminescent substrate read-out; at 20 µM; active compounds read high.
Chain of Alkaline phosphatase, placental type (Homo sapiens) (P05187 whole entry, looked up): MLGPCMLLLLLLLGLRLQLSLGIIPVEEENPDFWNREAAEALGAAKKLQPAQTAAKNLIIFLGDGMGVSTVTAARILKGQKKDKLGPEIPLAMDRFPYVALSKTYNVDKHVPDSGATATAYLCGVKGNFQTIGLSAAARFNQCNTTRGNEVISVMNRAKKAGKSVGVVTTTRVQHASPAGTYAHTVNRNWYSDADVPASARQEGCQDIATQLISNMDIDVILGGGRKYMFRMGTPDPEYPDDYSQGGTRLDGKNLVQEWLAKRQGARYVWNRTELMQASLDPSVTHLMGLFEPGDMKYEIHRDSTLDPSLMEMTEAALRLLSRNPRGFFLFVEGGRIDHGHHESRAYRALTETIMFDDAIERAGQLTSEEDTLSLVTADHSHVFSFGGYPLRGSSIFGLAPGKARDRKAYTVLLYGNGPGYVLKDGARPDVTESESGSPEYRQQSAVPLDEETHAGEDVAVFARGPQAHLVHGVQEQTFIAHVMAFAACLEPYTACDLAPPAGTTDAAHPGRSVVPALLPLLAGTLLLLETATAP
As for `CC(C)(C)c1ccc(C(=O)NNC(=O)Cc2ccccc2)cc1`, the activation fold is 2.1 (active).
With `Cc1nnc(NC(=O)CCCOc2ccccc2)s1` the figure was 1 (inactive); with `CCOC(=O)c1c(NC(=O)c2cccs2)sc(C)c1C`, 1.1 (inactive).
With `Cc1ccc(C(=O)Nc2c(C#N)c(C)c(C)n2Cc2ccccc2)cc1` the figure was 0.9 (inactive); with `COc1ccccc1C(=O)Nc1nc2nc(-c3ccccc3)cc(=O)n2[nH]1`, 1.1 (inactive).
Take `COC(=O)c1[nH]c2ccc(Br)cc2c1NC(=O)Oc1ccccc1`: the activation fold is 1.1 (inactive).
For `CCCCNC(=O)C(=O)c1ccccc1NC(C)=O` the value was 0.9 (inactive); for `CCC(=O)Nc1ccc(C(=O)Nc2cc(C)on2)cc1`, 0.9 (inactive).
With `Cc1cccc(N2CCN(S(=O)(=O)c3ccc4[nH]c(=O)c(=O)[nH]c4c3)CC2C)c1` (stereo not given) the figure was 2.2 (active); with `C1=C(CCNc2ncnc3c2cnn3-c2ccccc2)CCCC1`, 0.7 (inactive).
With `NC(=O)c1ccsc1NC(=O)c1ccco1` the figure was 1 (inactive); with `NC(CSC12CC3CC(CC(C3)C1)C2)C(=O)O` (stereo not given), 2 (active).
Consider `O=C(CN1C(=O)C2C3C=CC(C3)C2C1=O)NCCc1ccccc1Cl` (stereo not given), for which the activation fold was 0.9 (inactive).
With `NC(=O)C1(N2CCCCC2)CCN(C(=S)Nc2ccc(Cl)cc2)CC1`, the activation fold was 0.9 (inactive).
As to `O=C1C2C3C=CC(C4CC34)C2C(=O)N1/N=C/c1ccc(-c2ccccc2[N+](=O)[O-])o1` (stereo not given), the activation fold is 0.9 (inactive).
In the case of `CC1=NN(C(=O)c2ccccc2Br)C(O)(c2cccnc2)C1` (stereo not given), the activation fold was 1.4 (inactive).
With `COc1ccc(C2=NOC3(CC(=O)N(c4ccc(C)cc4)C3=O)C2)cc1` (stereo not given) the figure was 1.2 (inactive); with `COc1cccc(N2C(=O)CC(N3CCN(S(=O)(=O)c4ccccc4)CC3)C2=O)c1` (stereo not given), 1.4 (inactive).
With `O=c1c2ccccc2nc(CSc2nnnn2-c2ccccc2)n1-c1ccccc1` the figure was 0.9 (inactive); with `O=C(Nc1ccc2c(c1)OCCO2)c1ccc(Cl)c(S(=O)(=O)N2CCCCC2)c1`, 1.7 (inactive); with `COc1ccc(C(=O)NNC(=O)c2cnccn2)cc1[N+](=O)[O-]`, 2.8 (active).
For `CC(C)NC(=O)c1ccc(Sc2ccccc2)c([N+](=O)[O-])c1` the value was 1.2 (inactive); for `COc1ccccc1-c1n[nH]c2c1[C@H](C)CC[C@H]2C(C)C`, 1.4 (inactive); for `CCC(C)(C)c1ccc(Oc2ccc(NC(=O)COC(=O)C3=COCCO3)cc2)cc1`, 2.9 (active).
In the case of `COc1ccc(CCNC(=O)COC(=O)c2ccc[nH]c2=O)cc1`, the activation fold is 1 (inactive).
For `CCc1c(C)nc2cc(C)[nH]n2c1=O` the value was 0.9 (inactive).
With `Cc1ccc(-n2nc3ccc(NC(=O)/C=C/c4ccco4)cc3n2)cc1C` the figure was 0.9 (inactive); with `Cc1cccc(C)c1NC(=O)CSc1nnc(-c2ccccc2)n1Cc1ccc2c(c1)OCO2`, 1.4 (inactive).
With `CCOC(=O)N1CCN(C(c2cccnc2)c2ccc3cccnc3c2O)CC1` (stereo not given) the figure was 2.2 (active).
On to `CCCN1CCN(CCCNC(=O)CN2C(=O)COc3ccccc32)CC1`, for which the activation fold was 1.2 (inactive).
As to `Cc1ccc(C(C(=O)NC2CCCC2)N(Cc2ccco2)C(=O)CCC(=O)Nc2ccccn2)cc1` (stereo not given), the activation fold is 1.7 (inactive).
For `CCOC(=O)Cc1csc(NC(NC(=O)OCC)(C(F)(F)F)C(F)(F)F)n1` the value was 0.9 (inactive); for `O=C(COC(=O)c1ccc(Oc2ccccc2)cc1)Nc1nnc(-c2ccccc2)o1`, 2 (active).
For `O=C(O)CSCNC(=O)CC12CC3CC(CC(C3)C1)C2` the value was 1.2 (inactive); for `O=C(Nc1nnc(SCc2ccccc2)s1)c1ccco1`, 1.1 (inactive); for `Cc1ccc(-c2cnc(NC(=O)CCC(=O)N(C)Cc3ccccc3)n2C)cc1`, 1.5 (inactive).
For `COc1cccc2sc(Nc3nc(C)c(C(C)=O)s3)nc12` the value was 2.4 (active); for `CCn1c(C)nc2cc(C(=O)NNS(=O)(=O)c3ccc(C)cc3C)ccc21`, 1 (inactive); for `O=C(c1cccs1)N1CCN(Cc2ccc3c(c2)OCO3)CC1`, 1.2 (inactive).
Consider `O=C(NCCCCCCCCCNC(=O)C(F)(F)F)C(F)(F)F`, for which the activation fold is 0.9 (inactive).
Regarding `CC(=O)c1ccc(OCCN2CCOCC2)cc1`, the activation fold was 0.9 (inactive).
With `O=C(Nc1nnc(CCOCCOCCc2nnc(NC(=O)c3ccco3)s2)s1)c1ccco1` the figure was 2 (active).
On to `CC(NC(=O)c1ccco1)C(=O)Nc1nc(-c2ccccn2)cs1` (stereo not given), for which the activation fold was 2.4 (active).
In the case of `COc1ccc(C)cc1S(=O)(=O)NCCc1ccccc1`, the activation fold was 0.8 (inactive).
With `Cc1csc(OCC(=O)Nc2ccc(C)c(C)c2)n1` the figure was 1.2 (inactive); with `CCCc1nnc(NC(=O)CN2C(=O)c3ccccc3S2(=O)=O)s1`, 2.2 (active); with `COc1ccc(C2CC(=O)n3c(nc4ccccc43)S2)cc1OC` (stereo not given), 1.1 (inactive).
`Cc1occc1C(=O)Nc1nnc(C2CCCCC2)s1`: the activation fold was 1 (inactive).
With `COc1ccc(C(=O)NC(=S)NNC(=O)CCc2ccccc2)cc1` the figure was 1 (inactive).
Consider `O=C(COC(=O)c1n[nH]c2ccccc12)NCc1ccccc1`, for which the activation fold was 2.2 (active).
For `CN(Cc1nc2ccccc2c(=O)[nH]1)Cc1cc(=O)oc2ccc3ccccc3c12` the value was 1.6 (inactive); for `CN(Cc1ccccc1)c1nc2c(c(=O)[nH]c(=O)n2C)n1CCSc1nc2ccccc2[nH]1`, 2 (active); for `COc1ccc2nc(N3CCCC(O)C3)c(C#N)cc2c1` (stereo not given), 1.8 (inactive).
With `COC(=O)c1ccccc1NC(=O)CN(Cc1ccc(Cl)cc1)S(C)(=O)=O` the figure was 1.5 (inactive).
For `COc1ccc(CC(=O)Nc2nc3n(n2)C(c2ccccc2)CC(=O)N3)cc1OC` (stereo not given) the value was 1.5 (inactive).
Regarding `Cc1ccc2[nH]c(=O)c(CN(CCCN(C)C)C(=O)Nc3cccc(Cl)c3)cc2c1`, the activation fold was 1.5 (inactive).
With `Cc1cccc(NC(=O)CSC(N)=O)c1C` the figure was 1.7 (inactive); with `COc1ccc(COC(=O)c2n[nH]c3ccccc23)cc1F`, 1.4 (inactive); with `CCC(O)CNc1nc(-n2nc(C)cc2C)nc2sc3c(c12)CC(C)(C)OC3` (stereo not given), 1 (inactive).
As to `COC(=O)c1ccc(C(=O)Nc2cc(Cl)ccc2Cl)cc1NC(=O)c1ccccc1C`, the activation fold is 1 (inactive).
As to `CCCOc1ccc(C2NC(=O)NC(c3ccccc3)=C2C(C)=O)cc1OCC` (stereo not given), the activation fold is 0.9 (inactive).
Take `O=C(/C=C\NCC(=O)c1ccccc1)c1ccccc1`: the activation fold was 0.9 (inactive).
`COc1ccc(CCNc2ncnc3nc[nH]c23)cc1OC`: the activation fold is 1.8 (inactive).
With `CCCCCCCC(=O)NC(Nc1ccccc1OC)C(Cl)(Cl)Cl` (stereo not given) the figure was 0.9 (inactive); with `Cc1ccc(S(=O)(=O)Nc2nc(C)cc(-n3nc(C)cc3C)n2)cc1`, 1.4 (inactive); with `O=C(O)c1cnn2c(C(F)(F)F)cc(-c3ccccc3)nc12`, 0.9 (inactive).
For `CCN(CC)S(=O)(=O)c1ccc2nc(CSc3nnnn3-c3ccc(O)cc3)[nH]c2c1` the value was 2.7 (active); for `COc1ccc(Cl)cc1NC(=O)c1oc(C)nc1C`, 1.4 (inactive); for `COc1ccc(NC(=O)CN2CCN(S(=O)(=O)c3ccc(F)cc3)CC2)cc1Cl`, 1.1 (inactive).
`CCn1c(Cc2cccs2)nnc1SCC(=O)c1ccc(C)cc1`: the activation fold was 1.5 (inactive).
Turning to `COc1ccc(C2N=C(N)N=C(N)N2c2ccccc2)cc1OC` (stereo not given), the activation fold is 2.5 (active).
For the compound `O=c1cc(N2CCN(Cc3ccccc3)CC2)c(-c2ccccc2)n[nH]1`, the activation fold was 1 (inactive).
`COc1cc2c(cc1NC(=O)CN1CCN(S(=O)(=O)c3ccc(F)cc3)CC1)oc1ccccc12`: the activation fold was 2.2 (active).
With `CCOC(=O)c1nn(-c2cccc(C)c2)cc1C(=O)c1ccccc1` the figure was 1.8 (inactive); with `COC(=O)CSc1snnc1-c1ccc(Cl)c(Cl)c1`, 1 (inactive).
`CC(=O)Nc1ccc(NC(=O)CSCc2cnn(-c3ccccc3)c2-n2cccc2)cc1`: the activation fold was 1.3 (inactive).
For `O=P(O)(CP(=O)(c1ccccc1)c1ccccc1)c1ccccc1O` the value was 1 (inactive); for `CCOc1ccccc1Oc1cn[nH]c1-c1ccc(OC)cc1O`, 2.8 (active); for `CCc1ccccc1NC(=O)CSc1nnc([C@@H](NC(=O)OC(C)(C)C)C(C)C)o1`, 1.4 (inactive).
With `CCOC(=O)C1=C(CNC2CCCCC2)NC(=O)NC1c1cc(C)ccc1C` (stereo not given) the figure was 1.1 (inactive); with `CC1CC(C)CN(C/C=C/c2ccccc2[N+](=O)[O-])C1` (stereo not given), 1.2 (inactive).
With `CCOC(=O)c1nnn(-c2nonc2-n2cccc2)c1CN1CCC(C(=O)OCC)CC1` the figure was 1.2 (inactive); with `O=C(NCCN1C(=O)C2C3C=CC(C3)C2C1=O)Nc1ccccn1` (stereo not given), 1.1 (inactive); with `CC(C)(O)C(=O)NN(C(=O)c1ccccc1)c1cccc(Br)c1`, 0.9 (inactive).
As to `Cc1noc(C)c1C(=O)N(CC(=O)NC1CCCC1)Cc1ccccc1F`, the activation fold is 1 (inactive).
With `OC(COc1cccc(OCC(O)CN2CCCC2)c1)CN1CCCC1` (stereo not given) the figure was 1.2 (inactive); with `Cn1c(=O)[nH]c(=O)c2c1nc(N(CCO)Cc1ccccc1)n2Cc1ccccc1Cl`, 0.8 (inactive).
On to `CCNC(=S)NNC(=O)Cc1ccccc1`, for which the activation fold is 1.3 (inactive).
Consider `O=C(COc1ccc(Cl)cc1)N1CCN(S(=O)(=O)c2ccc(Cl)cc2)CC1`, for which the activation fold was 1.1 (inactive).
For `O=C(CNC(=O)c1ccccc1)NCC(=O)OCc1ccc(Cl)cc1` the value was 0.9 (inactive); for `O=C(CN1CCN(c2ccccn2)CC1)NC1CCCCC1`, 1.1 (inactive).
For `COc1c(F)c(F)c(C(=O)O)c(Nc2ccccc2C)c1F`, the activation fold is 1 (inactive).
With `O=C(Nc1nnc(C2CC2)s1)c1ccccn1` the figure was 2.3 (active); with `Cc1cc([N+](=O)[O-])ccc1NCc1cccc([N+](=O)[O-])c1`, 1 (inactive).
For `COc1ccc(CNC(=O)CCn2cccc2)cc1` the value was 1 (inactive); for `CC(OC(=O)CN1C(=O)C2CCCCC2C1=O)C(=O)Nc1ncc(Cl)cc1Cl` (stereo not given), 0.9 (inactive); for `CC1CCN(C(NC(=O)c2ccco2)C(=O)c2ccccc2)CC1` (stereo not given), 1.1 (inactive).
For `Oc1c(C(c2ccccn2)N2CCOCC2)ccc2cccnc12` (stereo not given) the value was 2.2 (active).
For `CCNc1nc(N)nc(-c2cc(Cl)ccc2OC)n1`, the activation fold was 1 (inactive).
As for `CC1=NN(C(=O)Cc2ccc(C)cc2)C(O)(c2cccnc2)C1` (stereo not given), the activation fold is 2.4 (active).
